103 compounds from PubChem BioAssay AID686979 (National Center for Advancing Translational Sciences (NCATS), 2013) can be followed below.

“And” between values parts separate entries of the source, which are not always exact repeats. Equal values may be shown once. The campaign covered roughly 420,000 compounds. About 50,000 (12%) were called active. Where a call stands in place of a potency, no number is given. Another 26% or so got no clear call; they are omitted. The call rests on the fitted dose curve; in most records, active means well fitted inhibition curve with a large enough effect; inconclusive means small, poorly fitted or top-dose-only effect; inactive means flat fitted curve, though single readings scatter. This excerpt belongs to a sample that is enriched for actives.
Potency means the concentration at half of the fitted maximal effect.

The assay is described as follows: qHTS for Inhibitors of human tyrosyl-DNA phosphodiesterase 1 (TDP1): qHTS in cells in presence of CPT. Further: nearly all actives have a fitted effect of over 55% in size. To be noted: chicken DT40 Tdp1-/-;hTDP1 cells + 20 nM CPT, ATP luminescence, 48 h; series mostly up to 46.2 µM. The procedure, abridged:
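Chicken DT40 Tdp1-/- cells complemented with human TDP1, 400 cells/well, exposed to compounds plus 20 nM camptothecin for at least 48 h at 37 C; viability read as ATP content by CellTiter-Glo luminescence.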
Regarding `CC(C)c1ccc(OCC(=O)N2CCCN(C)CC2)cc1`, the Potency entry was “inactive”.
`c1cc2c(cc1CCNC1CCCCCC1)OCO2`: the Potency result is “inactive”.
With `O=C(CCN1CCCCC1)NCC(=O)Nc1ccc(Br)cc1C(=O)c1ccccc1` the figure was 18.4 µM (active); with `CC(=O)OC1C2CCC3C1(CC(O)[C@@]1(O)[C@@H](CC(O)C1(C)C)[C@]3(C)O)C[C@@]2(C)O` (stereo partly drawn), “inactive”.
Take `CCOC(=O)[C@]12Cc3cc(OC)ccc3[C@H]1N(C(C)C)C(=O)c1ccccc12`: the Potency was 13 µM (active).
With `O=C(O)c1cc[c]([Sb](=[O])([OH])[OH])cc1[N+](=O)[O-]` the entry was “inactive”; with `CCC(=O)CC(c1ccc([N+](=O)[O-])cc1)c1c(O)c2ccccc2oc1=O` (stereo not drawn), “inactive”; with `CN(C)c1nc(N(C)C)nc(N(C#N)CCCl)n1`, “inactive”.
For `COc1cc(C(c2c(O)c3ccccc3oc2=O)c2c(C)n(C)n(-c3ccccc3)c2=O)ccc1O` (stereo not drawn) the value was “inactive”; for `COC(=O)C1=C(c2cc3ccccc3o2)C[C@@H]2CC[C@H]1N2C(=O)NC1CCCCC1`, 18.4 µM (active); for `O=C(N/N=C/c1c(O)n(C2CC2)c(=S)[nH]c1=O)c1ccccc1`, “inactive”.
Consider `C=CCN1C(=O)NC(=O)/C(=C/c2ccc(OCC(=O)Nc3ccc(C)cc3)cc2)C1=O`, for which the Potency result was “inactive”.
With `N#CC(C#N)=Cc1cc(O)c(O)c([N+](=O)[O-])c1` the entry was “inactive”; with `CCCC[N+]1(C)C2CC(OC(=O)C(CO)c3ccccc3)CC1C1OC12` (stereo not drawn), “inactive”; with `CC(Cc1ccccc1)NC=O` (stereo not drawn), “inactive”.
`CCC1(c2ccccc2)C(=O)NC(=O)N(C)C1=O` (stereo not drawn): the Potency entry is “inactive”.
In the case of `COc1ccc(C)cc1N(CC(=O)N1CCC(C)CC1)S(=O)(=O)c1ccc(C)cc1`, the Potency is 18.4 µM (active).
Consider `CC12CCC3C(CCC4CC(=O)CCC43C)C1CC(=NO)C2=O` (stereo not drawn), for which the Potency result is “inactive”.
Take `CC1(C)Cc2c(C#N)c(N3CCNCC3)nc(-c3ccco3)c2CS1`: the Potency is 18.4 µM (active).
As for `COc1ccc2c(c1O)-c1cccc3c1[C@@H](C2)N(C)CC3`, the Potency result was “inactive”.
For the compound `COc1ccc(-n2c(-c3ccccc3)nc3ccccc3c2=O)cc1`, the Potency was 18.4 µM (active).
Regarding `CCN1CC2C3CCC(C)(O3)C2C1` (stereo not drawn), the Potency result is “inactive”.
Turning to `CC(C)Oc1cccc(C(=O)C2CCCN(C3CCOCC3)C2)c1` (stereo not drawn), the Potency entry was “inactive”.
For the compound `COc1ccc(-c2cc(NC=O)c3ncc(-c4cc(OC)c(OC)c(OC)c4)n3c2)c(OC)c1`, the Potency is 0.58 µM (active).
On to `COc1cc(-n2c(=S)[nH]c3ccc(C)cc3c2=O)c(Cl)cc1Cl`, for which the Potency was 8.2 µM (active).
For the compound `Cc1ccc(Cl)cc1N1CCN(C(=O)C2CCC(CNS(=O)(=O)c3cccs3)CC2)CC1` (stereo not drawn), the Potency was 20.6 µM (active).
On to `C=CC12CN(C)[C@@H]3C4CO[C@H](C[C@H]41)[C@]1(C(=O)Nc4ccccc41)[C@@H]32` (stereo partly drawn), for which the Potency entry is “inactive”.
Turning to `C[N+]1(C)CCOC(O)(c2ccc(-c3ccc(C4(O)C[N+](C)(C)CCO4)cc3)cc2)C1` (stereo not drawn), the Potency entry was “inactive”.
On to `O=C(c1cc(-c2ccncc2)nc2ccccc12)N1CCC2(CC1)OCCO2`, for which the Potency result was “inactive”.
For `Cc1cccc(NC(=O)OC2CN3CCC2CC3)c1` (stereo not drawn) the value was “inactive”; for `Cc1ccc(-c2cc(C(=O)N3CCC4(CC3)OCCO4)no2)cc1`, “inactive”; for `CCCCCn1c(=O)c(C(=O)NCc2ccccc2)c(O)c2ccccc21`, 4.61 µM (active).
For `CN1CCN(/N=C/c2c[nH]c3ccccc23)CC1` the value was “inactive”; for `c1ccc(N2Cc3ccccc3-n3nncc3C2)nc1`, “inactive”.
For `Cn1cc(/C=C/c2nc3ccccc3c(=O)n2-c2ccccc2)c2ccccc21` the value was 10.3 µM (active); for `CC(=C1C(=O)c2ccccc2C1=O)N1CCN(CCN=Cc2c(O)n(C)c(=O)n(C)c2=O)CC1`, “inactive”.
As for `O=c1[nH]c(=O)n(-c2ccc(F)cc2)c(O)c1C=NCCN1CCCCC1`, the Potency entry is “inactive”.
With `CC(C)C(N)C(=O)OCCOCn1cnc2c(=O)[nH]c(N)nc21` (stereo not drawn) the figure was 2.06 µM (active); with `O=S(=O)(O)C(F)(F)C(F)(F)C(F)(F)C(F)(F)F`, “inactive”.
For `ClC(Cl)(Cl)c1ccccc1`, the Potency entry is “inactive”.
For `CCOC(=O)C(O)(c1ccc(N)c(OC)c1)C(F)(F)F` (stereo not drawn) the value was “inactive”; for `Fc1ccc(C(OCCN2CCN(C/C=C\c3ccccc3)CC2)c2ccc(F)cc2)cc1`, 5.31 µM (active); for `O=C(COc1ccc2ccccc2c1)N1CCN(Cc2ccncc2)CC1`, “inactive”.
For `CCOP(=O)(OCC)C(NC(=O)NC)C(N)=O` (stereo not drawn), the Potency result was “inactive”.
Regarding `COc1cc2c(cc1OC)[C@@H]1C(=O)c3ccc(O)c(CC=C(C)C)c3OC1CO2` (stereo partly drawn), the Potency result is “inactive”.
For `O=C(O)/C=C/c1ccc2c(c1)OCO2`, the Potency entry is “inactive”.
As for `Cc1cc(-c2ccc(N)c(C)c2)ccc1N`, the Potency result was “inactive”.
Regarding `CCCCn1c(O)c(C(CC)=NCc2ccco2)c(=O)[nH]c1=O`, the Potency result was “inactive”.
With `CN(C)C(=O)Oc1cc(=O)n2c3c(cccc13)CCC2`, the Potency entry is “inactive”.
With `O=c1c2ccccc2nc(/C=C/c2ccc(F)cc2)n1-c1ccccc1O` the figure was 23.1 µM (active); with `C=CCN(CC=C)C(=O)Nc1ccc(OCC)cc1`, “inactive”.
Consider `CC1CNCCN1c1ccc(Cl)cc1` (stereo not drawn), for which the Potency entry is “inactive”.
Regarding `NCCc1ccc(S(=O)(=O)F)cc1`, the Potency result was “inactive”.
With `Cc1nc2ccc(N3CCN(C)CC3)cc2nc1C`, the Potency result was “inactive”.
For `CC[C@]1(O)C(=O)OCc2c1cc1n(c2=O)Cc2cc3ccccc3nc2-1` the value was 0.0168 µM (active); for `NS(=O)(=O)c1ccc(CCNC(=O)c2ccc(Cl)c(S(=O)(=O)N3CCCCCC3)c2)cc1`, 20.6 µM (active); for `O=C1CC(=O)N(Cc2ccccc2)C(=O)N1CCCCCCN1C(=O)CC(=O)N(Cc2ccccc2)C1=O`, “inactive”.
Turning to `O=C(Nc1cccc(OC(=O)N2CCCCC2)c1)N1CCOCC1`, the Potency result is “inactive”.
For `CCOC(=O)C(O)(c1ccc(NC(=O)c2ccco2)c(OC)c1)C(F)(F)F` (stereo not drawn), the Potency result is “inactive”.
Regarding `C=CCSSCC=C`, the Potency entry is “inactive”.
For `COc1ccccc1C1=NCc2nnc(CSC)n2-c2ccc(Cl)cc21`, the Potency entry is “inactive”.
Turning to `CSc1ccc(C(=O)C2CCCN(Cc3ccn[nH]3)C2)cc1` (stereo not drawn), the Potency entry is “inactive”.
Turning to `Cc1ccc(NC(=O)CN(C)CC(=O)Nc2cccc(F)c2)cc1[N+](=O)[O-]`, the Potency is 1.84 µM (active).
`c1ccc2c(c1)[I+]c1ccccc1-2`: the Potency was 33.5 nM (active) and 15.8 nM (active) and 79.4 nM (active).
With `CN(C)C(=O)Oc1ccc(NC(=O)N2CCOCC2)cc1` the entry was “inactive”; with `CC(C)Nc1nc(Cl)nc(NC(C)C)n1`, “inactive”.
As for `CCN1C[C@]2(COC)C(O)C[C@H](OC)[C@@]34C5C[C@]6(O)C(OC)C(O)[C@](OC(C)=O)(C5C6OC(=O)c5ccccc5)C(C(OC)C23)C14` (stereo partly drawn), the Potency entry is “inactive”.
For the compound `CC1(C)C(c2ccccc2)=NC(c2cccnc2)=[N+]1[O-]`, the Potency entry is “inactive”.
Take `O=C(COc1ccccc1Cl)Nc1ccc2nc(SCC(=O)N3CCCC3)sc2c1`: the Potency was 20.6 µM (active).
`Clc1ccc([C@@H]2C[C@H]3CC[C@@H]2N3)cn1`: the Potency result was “inactive”.
As to `CC1CCC(N(C)C2CCN(C)CC2)CC1` (stereo not drawn), the Potency result was “inactive”.
`Cc1cccc(Cn2cccc(C(=O)Nc3ccc4c(c3)OCCO4)c2=O)c1`: the Potency was 9.2 µM (active).
In the case of `Oc1cc2c(cc1CN1CCN(c3ccccc3)CC1)OCO2`, the Potency result is “inactive”.
On to `COC(=O)N1C(c2ccccc2)C1c1ccccc1` (stereo not drawn), for which the Potency result is “inactive”.
With `COc1ccc(NC(=O)c2cn(CCC#N)nc2-c2ccc([N+](=O)[O-])cc2)cc1` the entry was “inactive”; with `CN1CCN(Cc2ccc(OC(F)(F)F)cc2)CC1`, “inactive”; with `C/C=C/CC1(CC)C(=O)NC(=S)NC1=O`, “inactive”.
Turning to `O=C1NC(=O)C(CCc2ccccn2)(Cc2cccc(Cl)c2Cl)C(=O)N1c1ccc(Br)cc1` (stereo not drawn), the Potency result was “inactive”.
With `O=c1c2ccccc2nc(CBr)n1-c1ccc(Cl)cc1` the entry was “inactive”.
`Cc1ccc2c(c1)C1CN(C)CCC1N2C(=O)Cn1nnc(-c2ccccc2F)n1` (stereo not drawn): the Potency result is “inactive”.
Regarding `O=c1[nH]c(=O)n(CCc2ccccc2)c(O)c1/C=N/N1CCOCC1`, the Potency result was “inactive”.
On to `O=C1NC(=O)N(CCc2ccc(F)cc2)C(=O)/C1=C/C=C/c1ccccc1`, for which the Potency was 3.26 µM (active).
In the case of `CN(C)C(=O)Oc1ccc(OCc2cccc[n+]2C)cc1`, the Potency result is “inactive”.
Take `CCCCC(=O)N/N=C/c1c(O)n(-c2ccccc2)c(=O)[nH]c1=O`: the Potency entry was “inactive”.
As to `CC(=O)N(C1=NCCCS1)c1ccccc1F`, the Potency result was “inactive”.
Take `COC(=O)C1=C(c2ccc(F)cc2OCc2ccccc2)C[C@@H]2CC[C@H]1N2C(=O)NCc1ccc(Cl)cc1`: the Potency is 20.6 µM (active).
As for `CNCC[C@H](Oc1ccc(C(F)(F)F)cc1)c1ccccc1`, the Potency is 7.5 µM (active).
For `c1ccc(CC2CCCCN2)cc1` (stereo not drawn) the value was “inactive”.
For `Nc1ccc([N+](=O)[O-])cc1` the value was “inactive”.
In the case of `O=c1[nH]c2ccccc2n1C1CCN(C(c2ccccc2)c2nnnn2Cc2ccccc2)CC1` (stereo not drawn), the Potency was 18.4 µM (active).
For the compound `Oc1ccc2c3c1OC1[C@H](O)CC[C@@]4(O)[C@@H](C2)N(CC2CC2)CC[C@]314` (stereo partly drawn), the Potency result was “inactive”.
Take `CC(=O)c1c(O)c(C)c(O)c(Cc2c(O)c3c(c(C(=O)/C=C\c4ccccc4)c2O)OC(C)(C)C=C3)c1O`: the Potency is 13.3 µM (active).
`COc1cccc(C(=O)N2C[C@H]3C[C@@H](C2)c2cccc(=O)n2C3)c1`: the Potency result was “inactive”.
As to `Cn1c(O)c(C=NCCN2CCNCC2)c(=O)n(C)c1=O`, the Potency result is “inactive”.
`CC(=O)c1ccc(S(=O)(=O)N2CCN(c3nc4c(C)c(C)ccc4cc3C#N)CC2)cc1`: the Potency is 7.08 µM (active).
Consider `Fc1ccc(N2CCN(Cc3ccc4c(c3)OCO4)CC2)cc1`, for which the Potency result was “inactive”.
For the compound `COc1ccccc1-n1c(O)c(C=NC2CC2)c(=O)[nH]c1=O`, the Potency result was “inactive”.
Consider `c1cc2c(c(NC3=NCCCS3)c1)CCCC2`, for which the Potency entry was “inactive”.
As to `CC1=CC(=Cc2sc3ccccc3[n+]2C)C=C(C)O1`, the Potency is 0.164 µM (active).
For `O=C(NCC(c1cccnc1)N1CCN(c2ccccc2)CC1)Oc1ccccc1` (stereo not drawn), the Potency entry was “inactive”.
Turning to `Cc1ccc(-n2c(O)c(C=NCC3CCCO3)c(=O)[nH]c2=O)c(C)c1` (stereo not drawn), the Potency result is “inactive”.
As to `Cc1ncsc1CCCl`, the Potency result is “inactive”.
With `CC(CCC(=O)O)C1CCC2C3C(O)C[C@@H]4CC(O)CC[C@@]4(C)C3CC[C@@]12C` (stereo partly drawn) the entry was “inactive”.
